# Rows were chosen to be rich in hits. Some 17% of all compounds tested hit in one or more screens of this group.
# DT40 TDP1 CPT = DT40-hTDP1 cell growth loss with CPT; Potency, µM (top dose mostly 46.2 µM), for the others: at the highest dose activity change, negative = growth inhibition, most hits filed as inhibitors; actives 12% (n = 420,000); chicken DT40 Tdp1-/-;hTDP1 cells + 20 nM CPT, ATP luminescence, 48 h; note: % is set by controls: 0 for no effect and ±100 for the full control effect; nearly all actives have a fitted effect of over 55% in size
#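 Chicken DT40 Tdp1-/- cells stably complemented with human TDP1 were seeded at 400 cells/well in medium containing 20 nM camptothecin, exposed to pin-transferred compounds, and grown at 37 °C for at least 48 hr. Viability was read as ATP luminescence.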
# TDP1 inh = blocks human tyrosyl-DNA phosphodiesterase 1; recombinant TDP1, AlphaScreen DNA substrate cleavage; Potency, µM (titrated, usually from 130 µM), inactives show at the highest dose activity change, negative = inhibition, usual class: inhibitors; actives 0.28% (n = 350,000); AID 485290; note: % is set by controls: 0 for no effect and ±100 for the full control effect; nearly all actives have a fitted effect of over 40% in size
# Target sequence (Q9NUW8 whole entry, looked up): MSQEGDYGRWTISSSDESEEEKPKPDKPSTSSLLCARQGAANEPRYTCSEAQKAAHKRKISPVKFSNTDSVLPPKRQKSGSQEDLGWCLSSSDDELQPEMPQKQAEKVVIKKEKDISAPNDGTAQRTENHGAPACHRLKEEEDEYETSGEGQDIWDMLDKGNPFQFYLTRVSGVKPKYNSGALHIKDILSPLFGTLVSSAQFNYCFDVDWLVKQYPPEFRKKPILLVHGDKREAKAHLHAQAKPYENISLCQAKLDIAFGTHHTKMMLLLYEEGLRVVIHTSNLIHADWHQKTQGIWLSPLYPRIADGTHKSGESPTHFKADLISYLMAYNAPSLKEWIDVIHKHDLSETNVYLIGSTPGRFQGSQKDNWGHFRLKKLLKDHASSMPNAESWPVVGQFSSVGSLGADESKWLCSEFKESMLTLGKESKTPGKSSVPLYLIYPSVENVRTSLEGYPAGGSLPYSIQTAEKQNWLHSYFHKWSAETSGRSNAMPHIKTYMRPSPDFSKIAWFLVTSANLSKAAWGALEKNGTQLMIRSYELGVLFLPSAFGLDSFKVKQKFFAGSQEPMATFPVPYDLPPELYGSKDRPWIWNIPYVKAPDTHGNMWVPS
#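 Tdp1 1 nM final; 15 min RT w/ cpd; substrate 15 nM, 5 min; beads 10 ug/ml, 10 min; AlphaScreen read. Neg ctrl: no enzyme.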
# ClpP mod = qHTS Assay for Activators of ClpP | ATP-dependent Clp protease proteolytic subunit (Bacillus subtilis (strain 168)), P80244 | purified B. subtilis ClpP, FRET peptide cleavage, 20 min | Potency, µM (doses to about 57.5 µM), for inactives: at the highest dose activity change, negative = active | actives 1.9% (n = 340,000) | AID 651965, 2013; active = well fitted falling curve with a large enough effect; inconclusive = small, poorly fitted or top-dose-only effect; inactive = no such curve, though single readings can be large or run the other way; note: the source files actives as falling curves though it sought activators and does not explain the sign; nearly all actives have a fitted effect of over 65% in size
#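 ClpP 10 microg/mL final, pH 8 Tris/KCl buffer with BSA, glycerol, Tween-20; compound pinned in; FRET-FV substrate; RT 20 min; Ex320/Em430; ΔFRET vs ADEP 5.8 microM, DMSO, no enzyme.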
# DT40 TDP1 no CPT = qHTS for Inhibitors of human tyrosyl-DNA phosphodiesterase 1 (TDP1): qHTS in cells in absence of CPT | actives 15% (n = 420,000) | DT40 Tdp1-/- hTDP1 cells, no CPT, ATP luminescence, 48 h | Potency, µM (titrated, usually from 46.2 µM), for the others: at the top dose activity change, negative = growth inhibition, hits mostly inhibitors; note: % is set by controls: 0 for no effect and ±100 for the full control effect; nearly all actives have a fitted effect of over 55% in size
#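 Stably hTDP1-transfected Tdp1-null chicken DT40 cells were treated with library compounds minus camptothecin and grown for at least 48 hr at 37 °C, after which cellular ATP was quantified by luminescence.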
# An asterisk follows results filed as active; ? = inconclusive; . = no result shown; ! = a repeat was not active; [ ] = remark or other dose. Unless noted, calls come from the whole dose curve; as a rule, active = well fitted curve in the direction sought with a large enough effect; inconclusive = small, poorly fitted or top-dose-only effect, or another doubt; inactive = no such curve, though single readings can be large; an effect the other way counts as inactive or inconclusive. Potency is the fitted concentration of half-maximal effect.
SMILES,DT40 TDP1 CPT,TDP1 inh,ClpP mod,DT40 TDP1 no CPT
CCn1c(SCC(=O)Nc2ccc(N3CCOCC3)cc2)nnc1-c1ccco1,-26%,3%,0%,1%
COc1ccc(C(=O)Oc2ccc(C)cc2)cc1S(=O)(=O)N1CCOCC1,-22%,.,2%,?
CCN1C(=O)[C@H]2[C@@H](c3ccc(-c4ccc(OC)cc4)cc3)N3CCCC[C@@]3(C(=O)OC)[C@H]2C1=O,?,-1%,-22%,16µM*
CCc1cccc(CC)c1NC(=O)Cc1csc(C)n1,-16%,-5%,1%,-16%
COc1cccc(NC(=S)N(CCc2c(C)[nH]c3ccccc23)Cc2cccs2)c1,?,9%,2%,16µM*
CC(C)CNS(=O)(=O)c1ccc(CCC(=O)N2CCN(c3ccc(F)cc3)CC2)cc1,-25%,2%,1%,-21%
Cc1ccc(NS(=O)(=O)c2cc(C(=O)Nc3cccc(N(C)S(C)(=O)=O)c3)ccc2C)c(C)c1,16µM*,2%,-5%,18µM*
O=C(Nc1cscc1S(=O)(=O)c1ccccc1)c1ccccc1Cl,7%,.,.,-11%
CCC(C)Sc1ccc(-c2nc3ccc(C)cn3c2NCc2ccccc2)cc1OC (stereo unspecified),21µM*,1%,4%,16µM*
CCN(CC)c1ccc(/C=N/NC(=O)CCC(=O)NCc2ccccc2)c(O)c1,5.2µM*,8%,-15%,5.2µM*
CCN(CC)Cc1cc2[nH]c3c4ccc(Cl)cc4ncc3c2cc1OC,3.2µM*,.,-12%,5µM*
Cc1ccc(Nc2c3c(nc4nncn24)CCC3)c(C)c1,?,7%,-1%,?
Cc1ccc(NCc2nnc(SCC(=O)N3CCCc4ccccc43)o2)c(C)c1,5.8µM*,7%,-1%,18µM*
COc1cc(NC(=O)CNC(=O)Cn2c(C)cc3ccccc3c2=O)cc(OC)c1OC,13µM*,1%[0.0935 µM],.,15µM*
CCOc1ccc(N(C)S(=O)(=O)c2ccc3[nH]cc(C(=O)NCC(OC)OC)c(=O)c3c2)cc1,?,.,-9%,26µM*
COc1ccccc1NC(=O)Cn1c(=O)n(CC2CCC(C(=O)NCCc3ccccc3)CC2)c(=O)c2ccccc21 (stereo unspecified),18µM*,-2%,-1%,?
Cc1ccc(C2CN=NC23CCc2ccccc2C3=O)cc1 (stereo unspecified),26µM*,2%,-2%,26µM*
Cc1cc(C)cc(NC(=O)C2CCN(c3nc4ccccc4nc3C(F)(F)F)CC2)c1,?,-3%,-2%,?
CC(NC(=O)c1cccc2c1Oc1ccccc1S2)C(=O)O (stereo unspecified),-11%,.,-9%,-15%
O=[N+]([O-])c1ccc(Cl)c(-c2ccc(/C=N/n3cnnc3)o2)c1,3%,.,.,-20%
CCC(CC)=NNc1ccc(S(N)(=O)=O)cc1[N+](=O)[O-],-6%,5%,-1%,-2%
C/C(N=Nc1nc2ccccc2s1)=N\Nc1ccccc1O,9.2µM*,6%,2%,2.6µM*
CCCN[C@H]1CCc2nc(N)sc2C1,?,.,1%,17µM*!
COc1cc(CC(=O)OCC(=O)N(C)C2CCCCC2)cc(OC)c1OC,?,0%,0%,21µM*
O=C(CCCCC(=O)NN=Cc1ccccc1O)NN=Cc1ccccc1O,5.8µM*,.,.,5.8µM*
CCC(C)C(=O)Nc1ccc([N+](=O)[O-])cc1OC (stereo unspecified),-4%,2%,.,-1%
Cc1ccccc1CN(C)CC(=O)NC(C)CCc1ccccc1 (stereo unspecified),?,1%,.,16µM*
CCOC(=O)c1nnn(-c2nc(N3CCCC3)nc(N3CCCC3)n2)c1-c1ccccc1,18µM*,0%,1%,?

# High-throughput results from PubChem BioAssay.
